Inhibition data for 45 compounds are collected here from PubChem BioAssay AID2012 (Sanford-Burnham Center for Chemical Genomics, 2009).

For this experiment, the target named is Eukaryotic translation initiation factor 4H (Homo sapiens) (UniProt Q15056). Description: eIF4H binding inhibition – biochemical, uHTS, fluorescence polarization, translation initiation inhibitor project, primary screen (AID 2012).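 Note: calls also rest on retests at 20 µM and on dose response follow-up.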 Conditions: eIF4H fluorescence polarization binding assay, stronger effect = higher value. In general terms: Fluorescence polarisation rises when a labelled molecule tumbles more slowly, as on binding a larger partner.

The whole screen tested about 290,000 compounds, of which about 2,700 (0.93%) were called active. The rule behind the calls is not given here. For the sample, actives were picked, then their nearest neighbours and some compounds at random.

As a reminder, the inhibition is the drop in the measured response relative to a control, in per cent. As for `O=C(O)c1cccc(N2C(=O)Nc3ccccc3N2O)c1`, the inhibition (at 35 µM) is 1% (inactive).
Consider `Cc1ccc(-n2c(C)cc(/C=N/Nc3ccc([N+](=O)[O-])cn3)c2C)c(C)c1`, for which the inhibition (at 35 µM) was 6.6% (inactive).
Consider `COC(=O)c1ccccc1NC(=O)CSc1n[nH]c(-c2ccncc2)n1`, for which, for the setting “at 35 µM”, the inhibition is 3.3% (inactive).
For `COc1cc2c(C(=O)N3CCN(C)CC3)c(CSc3ccccc3)n(C)c2cc1Br`, the inhibition is 1.1% (active) (at 35 µM) and 81.5% (confirmation average, at 20 µM).
Consider `COCc1ccc(CN2CCC(Oc3ccc(C(=O)NCc4ccccn4)cc3)CC2)o1`, for which, for the setting “at 35 µM”, the inhibition is -2.5% (inactive).
As to `CN(C(=O)c1cc2c(=O)n3ccccc3nc2s1)C1CCCCC1`, the inhibition (at 35 µM) was -4.1% (inactive).
On to `Cc1c(-c2ccccc2)nc(N)c(C#N)c1-c1cccs1`, for which, under “at 35 µM”, the inhibition was 7.1% (inactive).
With `Cc1c(C(C)(C)O)[nH]c2ccc(C#N)cc12`, where the note is “at 35 µM”, the inhibition is 2.9% (inactive).
`O=C(CCN1C(=O)c2ccccc2C1=O)Nc1cccc(F)c1`: the inhibition (at 35 µM) was 0.6% (inactive).
As for `COc1ccccc1OCc1ccc(C(=O)NC(C)c2ccccc2)o1` (stereo unspecified), the inhibition (at 35 µM) is -6.4% (inactive).
Consider `Cc1ccc(OCC(=O)c2cc(C)n(Cc3ccco3)c2C)c([N+](=O)[O-])n1`, for which the inhibition (at 35 µM) is 101% (active) and the inhibition (confirmation average, at 20 µM) was 86.9%.
As to `O=C(CCS(=O)(=O)c1ccc(Br)cc1)NCCc1ccc(Cl)cc1`, the inhibition is, setting by setting: (at 35 µM) 86.1% (active); (confirmation average, at 20 µM) 67.7%.
In the case of `CCN(CC)c1ccc(/C=N/NC(=O)c2cnccn2)c(O)c1`, the inhibition (at 35 µM) is 1.5% (inactive).
Regarding `Cc1ccc(C)c(C(C)NC(=O)C2CCCO2)c1` (stereo unspecified), the inhibition (at 35 µM) is 92.8% (active).
Turning to `Cc1cc(CN(C)C(=O)c2cc(COc3ccc(C)c(C)c3)on2)n[nH]1`, under “at 35 µM”, the inhibition is -4.1% (inactive).
On the same count and under the same terms, then `CCCc1cc(C(=O)Nc2ccc(Cl)cn2)cs1`, with 2.5% (inactive); and `Cc1cc(C)nc(N/N=C/c2ccncc2)n1`, with -8.8% (inactive).
On to `CN(C)S(=O)(=O)c1cccc(-c2nn(-c3ccccc3)cc2/C=C2\SC(=S)N(CC(=O)O)C2=O)c1`, for which the inhibition (at 35 µM) is 47.3% (inactive).
As to `O=C(NC1CCCC1)C(=O)c1c[nH]c2ccccc12`, the inhibition (at 35 µM) was -6.1% (inactive).
For the compound `Nc1ccc(S(=O)(=O)NC(=O)c2ccccc2)cc1`, the inhibition is, setting by setting: (at 35 µM) -6.9% (active); (confirmation average, at 20 µM) 95.5%.
As for `CCCSc1nc(NCc2ccco2)c2c3c(sc2n1)COC(C)(CC)C3` (stereo unspecified), under “at 35 µM”, the inhibition was 4.7% (inactive).
Turning to `CN(C(=O)c1ccno1)c1nnc(-c2cccnc2)s1`, under “at 35 µM”, the inhibition is -2.8% (inactive).
`CCCNC(=O)CSc1nc(Cc2ccccc2)nc2ccccc12`: for the setting “at 35 µM”, the inhibition was -6.2% (inactive).
Consider `Cc1ccc(S(=O)(=O)NC(=O)c2cccc(C)c2)cc1`, for which the inhibition (at 35 µM) was -5% (inactive).
The same measure, in the same setting: then `Cc1ccc(C(=O)Nc2nnc(-c3cccs3)s2)cc1C`, with -2.7% (inactive); and `Cc1cccnc1NC(=O)Cn1c(=O)oc2ccccc21`, with 4.8% (inactive).
For the compound `S=C(NCc1ccc2c(c1)OCO2)NCc1ccco1`, under “at 35 µM”, the inhibition was -0.2% (inactive).
Still for that read-out and setting: then `CCn1c(=O)c2ccccc2n(CC(=O)N2CCCc3ccccc32)c1=O`, with -6.1% (inactive).
`O=C1CC(c2ccccc2)C(=O)N1c1cccc(O)c1` (stereo unspecified): the inhibition (at 35 µM) was -6.1% (inactive).
As for `Cc1ccc(C)n1C(Cc1ccccc1)C(=O)O` (stereo unspecified), for the setting “at 35 µM”, the inhibition is 83% (active).
The same measure, in the same setting: then `CS(=O)(=O)N1CCc2nc(-c3ccccc3)sc2C1`, with -3.4% (inactive); and `O=C(CN1CCc2cc3c(cc2C1)OCCCO3)Nc1ccccc1`, with 4.5% (inactive); and `Cc1ccc(S(=O)(=O)N2CCC(Oc3ccc(-n4cnnn4)cc3)CC2)cc1`, with 1.6% (inactive).
On to `Cc1c2cnn(CC(=O)NCCCN3CC(C)CC(C)C3)c(=O)c2c(C)n1Cc1ccc(Cl)cc1` (stereo unspecified), for which the inhibition (at 35 µM) was -3.1% (inactive).
The same measure, in the same setting: then `COc1ccccc1N1CC(C(=O)Nc2nnc(SCC(=O)NCC3CCCO3)s2)CC1=O` (stereo unspecified), with -4% (inactive); and `COCC1CCN(C(=O)C2CCC(=O)N(Cc3cccc(C(F)(F)F)c3)C2)CC1` (stereo unspecified), with -2.7% (inactive).
As for `COc1ccc(CC(=O)N/N=C(\C)c2ccccn2)cc1`, the inhibition (at 35 µM) was 7.3% (inactive).
With `CC(=O)NC(Cc1ccc(F)c(F)c1)C(=O)NC1CCN(C(=O)c2ccc(C)cc2)CC1` (stereo unspecified), the inhibition (at 35 µM) is -14.2% (inactive).
On to `Cc1ccccc1NC(=O)CN1C(=O)N/C(=C\c2cccn2-c2cccc(C(=O)O)c2)C1=O`, for which the inhibition was 89.1% (active) (at 35 µM) and 86.1% (confirmation average, at 20 µM).
Take `Cc1cc(C)c2nc(-c3ccco3)cc(C(=O)O)c2c1`: the inhibition (at 35 µM) is 103% (active).
Same read-out and setting: then `O=C1CN(C(=O)c2ccccc2F)C(c2ccc(F)cc2)c2cc(F)ccc2N1` (stereo unspecified), with -4.2% (inactive); and `CCc1nnc(NC(=O)c2nc3nccc(C)n3n2)s1`, with -4% (inactive); and `O=C(/C=C/c1ccco1)NC(=S)N1CCCCC1`, with 5.7% (inactive).
Consider `CCc1nc2cccnc2n1-c1ccc(C(=O)O)cc1`, for which the inhibition by setting is: (at 35 µM) 91.6% (active); (confirmation average, at 20 µM) 89.8%.
`CCC(NC(=O)C1CCCC1)c1ccc(C)cc1` (stereo unspecified): the inhibition (at 35 µM) is -4.3% (inactive).
